ST2 inh: blocks human ST2 binding to IL-33. inhibition, % for hits at 17 µM. Q01638. 78,000 tested, 2.3% active. AID 1259354. AlphaLISA ST2-Fc/biotin-IL-33 interaction, 1 h; in the data active means inhibition above about 30%
Target sequence (Q01638 whole entry, looked up): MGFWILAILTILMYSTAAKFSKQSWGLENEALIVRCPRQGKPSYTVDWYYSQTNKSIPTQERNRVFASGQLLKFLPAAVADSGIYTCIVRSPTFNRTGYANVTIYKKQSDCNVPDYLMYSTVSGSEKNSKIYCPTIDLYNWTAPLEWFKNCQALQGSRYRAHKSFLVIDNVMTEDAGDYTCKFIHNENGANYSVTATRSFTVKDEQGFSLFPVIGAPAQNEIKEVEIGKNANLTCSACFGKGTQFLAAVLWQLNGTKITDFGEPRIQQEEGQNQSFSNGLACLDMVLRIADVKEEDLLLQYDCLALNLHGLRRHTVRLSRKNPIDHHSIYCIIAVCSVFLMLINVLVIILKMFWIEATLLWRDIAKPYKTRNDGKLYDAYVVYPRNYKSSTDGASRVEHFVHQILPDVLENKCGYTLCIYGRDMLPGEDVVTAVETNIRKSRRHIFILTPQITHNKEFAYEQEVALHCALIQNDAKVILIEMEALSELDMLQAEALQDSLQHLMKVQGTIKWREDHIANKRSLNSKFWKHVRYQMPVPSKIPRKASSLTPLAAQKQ
Active calls of the source: *; i = inactive; ! = not active in a repeat. The full list was thinned out, with hits kept by preference.

SMILES	ST2 inh
CS(=O)(=O)N1CCCC(C(=O)NCCC2=CCCCC2)C1 (stereo not drawn)	i
C[C@@H]1C(=O)O[C@H]2[C@H]1CC[C@@]1(C)Cc3sc(NC(=O)c4ccc(N(C)C)cc4)nc3[C@@H](C)[C@H]21	i
O=C1CCc2cc(S(=O)(=O)N3CC(=O)N(CCc4ccccc4)C(=O)C3)ccc2N1	i
CCn1c(CC2CCN(S(=O)(=O)c3cccs3)CC2)nn(C)c1=O	i
Cc1cc(Sc2ccccc2NC(=O)Nc2ccccc2Br)n2ncnc2n1	i
Nc1nc(-c2ccc(F)c(F)c2)cs1	i
Cc1ccc2cc(CN3CCN(CCn4cncn4)CC3)c(=O)[nH]c2c1	i
CCN(CC)CCCN1C(=O)C(=O)C(=C(O)c2ccccc2)C1c1ccc([N+](=O)[O-])cc1 (stereo not drawn)	i
O=C(CN1C(=O)C2CCCCN2C(=O)c2ccccc21)N1CCN(Cc2ccccc2)CC1 (stereo not drawn)	i
O=C(O)CCCN1C(=O)c2ccccc2C1=O	i
Cc1nnc2n1N=C(c1ccc(Cl)cc1)CS2	39%*!
O=C1C=C(Nc2ccc(O)cc2)C(=O)c2ccccc21	42%*
CCC(NC1CCN(c2ccc3c(c2)OCO3)CC1)c1ccnn1C (stereo not drawn)	i
CC(=O)Nc1ccc(NC2=CC(=NS(=O)(=O)c3ccc(C)cc3)c3ccccc3C2=O)cc1	48%*
O=C(c1ccc(F)c(F)c1)N1CCCC(N2CCN(c3cccc(Cl)c3)CC2)C1 (stereo not drawn)	i
CCc1ccc(S(=O)(=O)N=C2C=C(Nc3cccc(C(=O)O)c3)C(=O)c3ccccc32)cc1	52%*
Cc1cc(C)n(-c2ccc3cccc([N+](=O)[O-])c3n2)n1	i
Cc1nc(CCNC(=O)c2cnn(-c3ccccn3)c2C)sc1C	i
CCOc1ccc(Cc2c(O)nc[nH]c2=O)cc1	i
CCC(C)n1c(Cc2ccc(O)cc2)n[nH]c1=O (stereo not drawn)	33%*
O=C(CCCn1c(=O)c2sccc2n(Cc2ccc(F)cc2)c1=O)NCc1ccco1	30%*!
OCCn1c(-c2ccc(Cl)cc2)csc1=Nc1ccccc1	61%*
O=c1cc(-c2ccc(O)cc2)oc2c(C3OCC(O)C(O)C3O)c(O)c(C3OCC(O)C(O)C3O)c(O)c12 (stereo not drawn)	i
Nc1ccc(Br)cn1	i
Cc1nn(C(=O)c2cccs2)c(C)c1Sc1ccc(Cl)cc1	i
SMILES	ST2 inh
COc1ccc(-c2nc(N)n(C(=O)c3ccc(F)cc3)n2)cc1	i
CC(=O)N(C)c1ccccc1C(=O)O	i
COc1ccccc1CCN1CCCC(CN(C)C(=O)NCc2ccccc2)C1 (stereo not drawn)	i
O=C(O)c1ccc2c(c1)C(=O)N(c1nc3ccccc3s1)C2=O	i
CC(C)NC(=O)CCS(=O)(=O)c1cccc2nonc12	i
COC(=O)c1ccc(C(=O)Nc2nc3ccc4nc(C)sc4c3s2)cc1	30%*
CC(C)(C)C(=O)/C=C(\N)C(Cl)(Cl)Cl	i
CCc1nnc(CN2CCCC3(C2)C(=O)Nc2ccccc23)o1 (stereo not drawn)	i
COc1cc(-c2cc(=O)c3ccccc3o2)ccc1O	i
CN1CC2(CCN(C(=O)c3ccc(Cn4ccnc4)o3)C2)OC1=O (stereo not drawn)	i
CC1CCc2oc3cc([N+](=O)[O-])cc([N+](=O)[O-])c3c2C1 (stereo not drawn)	59%*
CCc1ccc(CN2CCCC(CO)C2)cc1 (stereo not drawn)	i
CCN(CC)CCNC(=O)CN1C(=O)/C(=C\c2ccc(C(F)(F)F)cc2)Sc2ccccc21	37%*
O=C(ON1C(=O)c2ccccc2C1=O)c1ccc([N+](=O)[O-])cc1	i
O=C(NC1CCCCC1)C(c1ccccc1)c1ccccc1	i
CNCC(=O)NC(C)(C)c1cccc2ccccc12	i
O=c1c(CN2CCN(C/C=C/c3ccccc3)CC2)coc2ccccc12	i
O=C(O)/C(=C/c1ccc2c(c1)OCO2)NC(=O)c1ccccc1Cl	i
COc1ccc(CNC(=O)CC[C@H]2CNC(=O)[C@@H]3[C@@H](CCN3C)N2C)cc1	i
Cc1ccc(Nc2nc3ccccc3c(=O)s2)cc1	i
COc1ccc(N=Cc2c(O)n(-c3ccccc3C)c(=O)c3ccccc23)c(OC)c1	43%*
COCCOc1ccc(C(=O)N[C@@H]2CN(C(=O)NCc3ccccc3)CCC[C@H]2O)cc1	i
CN=C1S/C(=C\c2cn(CC(=O)O)c3ccccc23)C(=O)N1C	i
CC(C)C1CN(Cc2cc(-c3cccnc3)no2)CCCN1CC1CC1 (stereo not drawn)	i
Cc1ccsc1C(CNC(=O)c1ccc2[nH]c(=O)[nH]c2c1)N(C)C (stereo not drawn)	i
SMILES	ST2 inh
Cc1nnsc1CN(C)C(=O)CCC(=O)NC1CCCC1	97%*
COc1ccc(N2CC(C(=O)Nc3ccc(Br)cc3)CC2=O)cc1 (stereo not drawn)	i
O=C(NC1CCCCC1)c1cc2cc3ccc(Cl)cc3nc2o1	43%*!
O=[N+]([O-])c1ccc(N2CCN(Cc3ccoc3)CC2)cc1	i
CCOC(=O)c1cnc(SCc2ccccc2Cl)nc1N	i
CC(=O)c1ccc(NC(=O)Cc2ccccc2)cc1	i
CC(=O)Cc1nsc(Nc2cccc(Cl)c2C)n1	i
COc1cc(NCC2(c3ccccc3)CCN(C)CC2)ncn1	31%*
CCOC(=O)C[C@@H]1C[C@@H](C(C)C)[C@H](CNC(=O)c2ccccc2)C=C1C	i
CCCN1CCN(CCCNC(=O)c2ccc3nc4ccccc4c(=O)n3c2)CC1	i
Cc1cccc(Cn2c(CNS(=O)(=O)c3cccc(Cl)c3)nc3cccnc32)c1	i
Fc1ccc(C(Nc2ccccn2)c2c[nH]c3ccccc23)cc1 (stereo not drawn)	i
CCOc1ccc(C2C(C(=O)OC)=C(N)OC3=C2C(=O)CC(c2ccccc2)C3)cc1 (stereo not drawn)	i
O=[N+]([O-])c1cccc(C=Nc2ccccc2Cl)c1O	i
C=C(C)CN(CC)Cc1ccc(-c2ccccc2[N+](=O)[O-])o1	33%*
CC1=C(C(=O)N2CCC(Oc3cccc(C(=O)NCc4ccccn4)c3)CC2)OCCO1	i
COc1c(F)cc(CN2CCC(=O)NCC2C)cc1Cl (stereo not drawn)	i
COc1cc(C=O)ccc1OC(=O)N1CCOCC1	i
COc1ccc(NC(=O)c2ccc([N+](=O)[O-])cc2)c(OC)c1	i
COc1ccc([C@@H]2C(C#N)=C(N)S[C@H]2C(=O)c2ccccc2)cc1	i
Cc1cccc(CNC(=O)c2cccn2-c2nnc(N3CCCCC3)s2)c1	i
COc1cc2c(cc1OC)CN(C(=O)C1CCC(=O)N(Cc3ccccn3)C1)CC2 (stereo not drawn)	i
O=C(COc1ccc(Cl)cc1)Nc1cccc(N2CCCS2(=O)=O)c1	i
O=C(c1ccccc1Cl)N1CCN(c2ccc([N+](=O)[O-])c(N3CCOCC3)c2)CC1	i
CCCSc1nnc2c(n1)OC(c1ccccc1O)Nc1ccccc1-2 (stereo not drawn)	i
NC(=O)[C@H](Cc1ccccc1)N1CC[C@H]2CN(C(=O)C3CCCCC3)CC[C@H]2CC1=O	i
COc1ccccc1CN1CCC(CN(CC(C)C)C(=O)c2csc(C(C)=O)c2)CC1	i
CCCCOc1cccc(N=Cc2c(C)[nH]n(-c3ccccc3)c2=O)c1	36%*
COc1ccccc1/C=C/C1=NC(=C\c2ccc(SC)cc2)/C(=O)O1	i
COC(=O)c1cccc(NC(=S)N[C@H]2CO[C@H]3[C@@H]2OC[C@H]3OCc2ccccc2)c1	i
